# Source: PMC7862700, “An all-to-all approach to the identification of sequence-specific readers for epigenetic DNA modifications on cytosine”
# Key:
# Assay in all cases: DAPPL (digital affinity profiling via proximity ligation, sequencing); 10 mM Tris-HCl pH 7.5, 50 mM NaCl, 1 mM DTT, 4% glycerol, room temperature, 30 min; GST-TFs on glutathione beads, 16-mer random dsDNA library, 0.1% formaldehyde crosslink after washing; high values mean tight binding
# [1] = target: T1, FLI1 (Homo sapiens, UniProt Q01543 1-452); settings: protein: recombinant; tags: N-terminal GST; dsDNA, one strand shown
# T1 sequence: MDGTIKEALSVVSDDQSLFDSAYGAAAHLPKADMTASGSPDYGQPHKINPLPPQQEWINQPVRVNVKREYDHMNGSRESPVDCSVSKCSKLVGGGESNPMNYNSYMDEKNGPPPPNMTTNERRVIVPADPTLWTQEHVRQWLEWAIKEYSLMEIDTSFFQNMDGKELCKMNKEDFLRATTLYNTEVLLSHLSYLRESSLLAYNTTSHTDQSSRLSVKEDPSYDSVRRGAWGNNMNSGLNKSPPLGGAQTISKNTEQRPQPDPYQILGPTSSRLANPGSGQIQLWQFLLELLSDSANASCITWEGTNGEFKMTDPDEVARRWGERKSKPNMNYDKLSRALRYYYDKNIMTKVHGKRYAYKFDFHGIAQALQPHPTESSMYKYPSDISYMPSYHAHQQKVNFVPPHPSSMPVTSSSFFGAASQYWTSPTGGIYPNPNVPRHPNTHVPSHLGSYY
# Procedure, shortened: (§1)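 Beads coated with glutathione captured GST-fused human transcription factors that had been expressed in yeast, and the factors were then given DNA barcodes and pooled with a tag-only sample. The pools were incubated with 200 nmole of a random double-stranded 16-mer DNA library in Tris/NaCl/DTT/glycerol buffer for 30 min at room temperature, washed, crosslinked with 0.1% formaldehyde and proximity-ligated with BsaI/T4 ligase at 37 °C for 1 h. PCR amplification and Illumina NextSeq500 sequencing came last. Binding signal is each hexamer's read frequency for a factor divided by its frequency for the tag-only sample.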
# [2] = target: T2, ELK1 (Homo sapiens, UniProt P19419 1-428); settings: protein: recombinant; tags: N-terminal GST; dsDNA, one strand shown
# T2 sequence: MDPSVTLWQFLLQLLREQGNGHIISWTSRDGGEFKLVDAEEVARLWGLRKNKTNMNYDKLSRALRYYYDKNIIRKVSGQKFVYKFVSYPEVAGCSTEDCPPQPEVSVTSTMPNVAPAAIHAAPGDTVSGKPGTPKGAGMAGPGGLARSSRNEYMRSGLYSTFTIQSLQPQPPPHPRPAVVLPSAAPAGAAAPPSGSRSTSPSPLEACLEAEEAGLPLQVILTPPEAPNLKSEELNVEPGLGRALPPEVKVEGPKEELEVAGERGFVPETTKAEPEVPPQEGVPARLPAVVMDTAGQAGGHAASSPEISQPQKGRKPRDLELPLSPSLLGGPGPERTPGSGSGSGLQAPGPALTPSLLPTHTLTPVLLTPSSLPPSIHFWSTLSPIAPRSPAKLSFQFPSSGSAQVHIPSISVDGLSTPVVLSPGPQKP
# Procedure, shortened: as §1
# [3] = target: T3, GABPA (Homo sapiens, UniProt Q06546 1-454); settings: protein: recombinant; tags: N-terminal GST; dsDNA, one strand shown
# T3 sequence: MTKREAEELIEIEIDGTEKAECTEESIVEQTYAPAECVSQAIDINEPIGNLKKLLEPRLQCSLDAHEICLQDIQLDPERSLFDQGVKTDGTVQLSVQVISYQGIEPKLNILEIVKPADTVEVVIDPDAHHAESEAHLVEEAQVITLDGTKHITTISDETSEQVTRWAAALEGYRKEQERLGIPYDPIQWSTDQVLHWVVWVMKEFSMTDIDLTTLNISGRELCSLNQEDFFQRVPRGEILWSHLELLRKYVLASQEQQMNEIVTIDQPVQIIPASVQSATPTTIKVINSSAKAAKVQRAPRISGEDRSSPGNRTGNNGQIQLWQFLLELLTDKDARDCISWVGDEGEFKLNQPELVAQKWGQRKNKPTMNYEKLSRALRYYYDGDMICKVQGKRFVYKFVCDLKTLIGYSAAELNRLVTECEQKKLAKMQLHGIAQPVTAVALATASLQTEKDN
# Procedure, shortened: as §1
# [4] = target: T4, ERG (Homo sapiens, UniProt P11308 1-479); settings: protein: recombinant; tags: N-terminal GST; dsDNA, one strand shown
# T4 sequence: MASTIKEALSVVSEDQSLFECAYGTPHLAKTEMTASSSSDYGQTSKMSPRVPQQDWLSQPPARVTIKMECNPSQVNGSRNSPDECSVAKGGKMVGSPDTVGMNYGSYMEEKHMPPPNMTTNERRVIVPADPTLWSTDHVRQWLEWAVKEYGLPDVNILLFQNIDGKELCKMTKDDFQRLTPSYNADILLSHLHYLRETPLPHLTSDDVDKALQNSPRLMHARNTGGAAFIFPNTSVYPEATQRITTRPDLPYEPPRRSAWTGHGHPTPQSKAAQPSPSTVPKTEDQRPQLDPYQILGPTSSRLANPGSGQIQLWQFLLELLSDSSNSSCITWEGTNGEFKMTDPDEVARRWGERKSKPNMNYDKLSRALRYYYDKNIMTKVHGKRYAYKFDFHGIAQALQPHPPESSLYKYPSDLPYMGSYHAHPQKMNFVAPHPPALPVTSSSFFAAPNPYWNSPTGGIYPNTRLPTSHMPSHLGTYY
# Procedure, shortened: as §1
# [5] = target: ELF1 (Homo sapiens, UniProt P32519 1-619); settings: protein: recombinant; tags: N-terminal GST; dsDNA, one strand shown
# Procedure, shortened: as §1
# [6] = target: T5, EHF (Homo sapiens, UniProt Q9NZC4 1-300); settings: protein: recombinant; tags: N-terminal GST; dsDNA, one strand shown
# T5 sequence: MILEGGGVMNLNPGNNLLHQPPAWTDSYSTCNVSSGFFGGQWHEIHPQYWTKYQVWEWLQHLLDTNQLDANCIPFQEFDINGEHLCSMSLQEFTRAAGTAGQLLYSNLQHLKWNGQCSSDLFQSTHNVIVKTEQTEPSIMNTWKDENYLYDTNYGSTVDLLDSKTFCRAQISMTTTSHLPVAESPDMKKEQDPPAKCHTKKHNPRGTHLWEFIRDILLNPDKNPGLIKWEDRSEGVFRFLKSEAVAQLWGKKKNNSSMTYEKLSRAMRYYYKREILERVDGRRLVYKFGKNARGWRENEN
# Procedure, shortened: as §1
# [7] = target: SPI1 (Homo sapiens, UniProt P17947 1-270); settings: protein: recombinant; tags: N-terminal GST; dsDNA, one strand shown
# Procedure, shortened: as §1
# [8] = target: SPIB (Homo sapiens, UniProt Q01892 1-262); settings: protein: recombinant; tags: N-terminal GST; dsDNA, one strand shown
# Procedure, shortened: as §1
# [9] = target: T6, ELK3 (Homo sapiens, UniProt P41970 1-407); settings: protein: recombinant; tags: N-terminal GST; dsDNA, one strand shown
# T6 sequence: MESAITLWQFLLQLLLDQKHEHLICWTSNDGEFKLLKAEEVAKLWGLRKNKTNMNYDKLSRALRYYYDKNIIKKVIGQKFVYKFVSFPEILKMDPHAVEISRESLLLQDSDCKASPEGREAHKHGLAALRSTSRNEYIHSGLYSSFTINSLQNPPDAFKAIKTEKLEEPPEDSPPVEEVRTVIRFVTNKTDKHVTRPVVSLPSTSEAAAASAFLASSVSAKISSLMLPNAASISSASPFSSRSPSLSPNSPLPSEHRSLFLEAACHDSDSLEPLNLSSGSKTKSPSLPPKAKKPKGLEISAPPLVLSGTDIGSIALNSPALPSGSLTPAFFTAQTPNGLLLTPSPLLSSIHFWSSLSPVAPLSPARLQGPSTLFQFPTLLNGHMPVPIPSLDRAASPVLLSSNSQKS
# Procedure, shortened: as §1
# [10] = target: T7, FEV (Homo sapiens, UniProt Q99581 1-238); settings: protein: recombinant; tags: N-terminal GST; dsDNA, one strand shown
# T7 sequence: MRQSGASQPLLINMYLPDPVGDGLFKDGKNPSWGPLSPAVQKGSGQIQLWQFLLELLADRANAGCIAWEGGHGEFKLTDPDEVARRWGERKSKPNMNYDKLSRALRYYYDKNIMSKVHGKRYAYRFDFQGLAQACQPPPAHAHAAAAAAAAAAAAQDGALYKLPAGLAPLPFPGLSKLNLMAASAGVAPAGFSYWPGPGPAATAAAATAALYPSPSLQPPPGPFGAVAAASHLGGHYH
# Procedure, shortened: as §1
# [11] = target: ETV5 (Homo sapiens, UniProt P41161 1-510); settings: protein: recombinant; tags: N-terminal GST; dsDNA, one strand shown
# Procedure, shortened: as §1
# [12] = target: HSF1 (Homo sapiens, UniProt Q00613 1-529); settings: protein: recombinant; tags: N-terminal GST; chain copies: 3; dsDNA, one strand shown
# Procedure, shortened: as §1
# [13] = target: T8, SPIC (Homo sapiens, UniProt Q8N5J4 1-248); settings: protein: recombinant; tags: N-terminal GST; dsDNA, one strand shown
# T8 sequence: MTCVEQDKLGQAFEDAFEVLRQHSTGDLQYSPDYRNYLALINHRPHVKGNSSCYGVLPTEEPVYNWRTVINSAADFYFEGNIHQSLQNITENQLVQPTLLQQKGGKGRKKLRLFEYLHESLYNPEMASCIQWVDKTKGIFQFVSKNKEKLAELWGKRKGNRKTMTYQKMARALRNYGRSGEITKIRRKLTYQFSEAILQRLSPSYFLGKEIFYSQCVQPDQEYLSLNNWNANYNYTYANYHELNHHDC
# Procedure, shortened: as §1
# [14] = target: ELF4 (Homo sapiens, UniProt Q99607 1-663); settings: protein: recombinant; tags: N-terminal GST; dsDNA, one strand shown
# Procedure, shortened: as §1
# [15] = target: T9, ELK4 (Homo sapiens, UniProt P28324-2 1-405); settings: protein: recombinant; tags: N-terminal GST; dsDNA, one strand shown
# T9 sequence: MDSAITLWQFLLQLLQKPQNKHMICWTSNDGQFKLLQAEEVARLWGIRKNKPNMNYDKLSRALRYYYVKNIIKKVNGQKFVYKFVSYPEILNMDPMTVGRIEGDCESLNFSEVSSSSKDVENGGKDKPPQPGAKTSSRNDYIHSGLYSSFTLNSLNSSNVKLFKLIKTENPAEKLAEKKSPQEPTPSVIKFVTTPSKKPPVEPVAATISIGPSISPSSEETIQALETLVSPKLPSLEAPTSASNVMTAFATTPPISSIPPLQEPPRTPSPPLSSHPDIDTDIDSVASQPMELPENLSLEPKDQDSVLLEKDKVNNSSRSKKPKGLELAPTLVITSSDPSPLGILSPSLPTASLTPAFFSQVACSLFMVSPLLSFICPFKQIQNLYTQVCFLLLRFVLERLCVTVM
# Procedure, shortened: as §1
# [16] = target: T10, ETV2 (Homo sapiens, UniProt O00321 1-342); settings: protein: recombinant; tags: N-terminal GST; dsDNA, one strand shown
# T10 sequence: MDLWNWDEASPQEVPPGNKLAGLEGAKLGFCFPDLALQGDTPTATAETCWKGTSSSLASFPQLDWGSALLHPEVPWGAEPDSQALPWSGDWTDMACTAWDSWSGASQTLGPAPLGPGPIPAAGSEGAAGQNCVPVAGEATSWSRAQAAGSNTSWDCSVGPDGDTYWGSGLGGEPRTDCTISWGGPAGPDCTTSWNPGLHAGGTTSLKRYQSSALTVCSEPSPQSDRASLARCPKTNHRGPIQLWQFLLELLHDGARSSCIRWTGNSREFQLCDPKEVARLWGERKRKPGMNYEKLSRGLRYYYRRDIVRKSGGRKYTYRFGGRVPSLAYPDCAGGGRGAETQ
# Procedure, shortened: as §1
# [17] = target: T11, ELF3 (Homo sapiens, UniProt P78545 1-371); settings: protein: recombinant; tags: N-terminal GST; dsDNA, one strand shown
# T11 sequence: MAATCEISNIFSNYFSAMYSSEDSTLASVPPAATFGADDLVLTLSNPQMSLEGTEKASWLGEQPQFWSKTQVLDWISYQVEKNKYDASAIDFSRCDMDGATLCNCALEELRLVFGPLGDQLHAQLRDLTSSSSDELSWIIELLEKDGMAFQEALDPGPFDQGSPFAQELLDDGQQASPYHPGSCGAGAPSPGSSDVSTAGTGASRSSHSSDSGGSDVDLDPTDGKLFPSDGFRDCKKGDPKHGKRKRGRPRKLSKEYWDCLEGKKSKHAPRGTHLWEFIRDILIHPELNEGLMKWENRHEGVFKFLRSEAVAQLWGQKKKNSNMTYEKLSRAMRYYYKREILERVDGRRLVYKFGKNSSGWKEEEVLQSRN
# Procedure, shortened: as §1
# [18] = target: CRX (Homo sapiens, UniProt O43186 1-299); settings: protein: recombinant; tags: N-terminal GST; dsDNA, one strand shown
# Procedure, shortened: as §1
# [19] = target: ETV1 (Homo sapiens, UniProt P50549 1-477); settings: protein: recombinant; tags: N-terminal GST; dsDNA, one strand shown
# Procedure, shortened: as §1
# Chain of CRX (O43186 whole entry): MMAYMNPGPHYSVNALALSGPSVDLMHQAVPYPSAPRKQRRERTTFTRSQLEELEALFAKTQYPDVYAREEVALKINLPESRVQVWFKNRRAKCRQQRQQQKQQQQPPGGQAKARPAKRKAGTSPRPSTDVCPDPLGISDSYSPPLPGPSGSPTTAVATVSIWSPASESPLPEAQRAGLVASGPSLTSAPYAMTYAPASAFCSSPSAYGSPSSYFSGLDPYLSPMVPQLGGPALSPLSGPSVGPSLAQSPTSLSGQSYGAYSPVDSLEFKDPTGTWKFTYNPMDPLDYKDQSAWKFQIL
# Chain of ELF4 (Q99607 whole entry): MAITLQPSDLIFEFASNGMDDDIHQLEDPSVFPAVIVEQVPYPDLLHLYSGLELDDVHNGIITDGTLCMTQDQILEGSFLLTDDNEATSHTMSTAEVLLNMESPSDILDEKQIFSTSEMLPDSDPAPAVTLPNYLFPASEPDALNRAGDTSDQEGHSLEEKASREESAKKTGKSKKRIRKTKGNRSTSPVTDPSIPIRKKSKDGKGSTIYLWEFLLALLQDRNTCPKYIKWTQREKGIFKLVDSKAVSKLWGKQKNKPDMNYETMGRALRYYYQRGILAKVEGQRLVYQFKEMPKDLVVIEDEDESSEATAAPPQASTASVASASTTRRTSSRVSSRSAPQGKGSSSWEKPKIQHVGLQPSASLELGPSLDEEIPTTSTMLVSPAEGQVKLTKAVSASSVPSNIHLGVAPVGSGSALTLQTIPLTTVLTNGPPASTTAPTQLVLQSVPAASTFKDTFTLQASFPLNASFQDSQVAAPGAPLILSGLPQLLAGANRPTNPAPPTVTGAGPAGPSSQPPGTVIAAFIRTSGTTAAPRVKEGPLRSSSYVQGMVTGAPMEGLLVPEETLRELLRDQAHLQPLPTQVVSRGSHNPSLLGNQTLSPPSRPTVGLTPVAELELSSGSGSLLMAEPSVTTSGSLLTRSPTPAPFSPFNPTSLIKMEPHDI
# Chain of ETV5 (P41161 whole entry): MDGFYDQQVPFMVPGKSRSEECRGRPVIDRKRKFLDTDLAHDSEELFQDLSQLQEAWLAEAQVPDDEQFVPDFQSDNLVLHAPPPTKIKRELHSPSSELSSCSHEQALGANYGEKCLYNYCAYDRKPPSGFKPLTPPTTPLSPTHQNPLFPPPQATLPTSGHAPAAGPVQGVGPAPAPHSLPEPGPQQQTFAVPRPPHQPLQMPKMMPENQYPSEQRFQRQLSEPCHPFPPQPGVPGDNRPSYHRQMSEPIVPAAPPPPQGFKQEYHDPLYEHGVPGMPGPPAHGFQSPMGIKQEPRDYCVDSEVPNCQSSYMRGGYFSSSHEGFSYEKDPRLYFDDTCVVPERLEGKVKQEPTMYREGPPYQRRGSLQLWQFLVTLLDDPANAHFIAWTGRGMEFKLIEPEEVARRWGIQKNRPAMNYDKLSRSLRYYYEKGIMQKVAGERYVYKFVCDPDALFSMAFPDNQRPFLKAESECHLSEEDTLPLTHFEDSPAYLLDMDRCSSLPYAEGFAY
# Chain of SPIB (Q01892 whole entry): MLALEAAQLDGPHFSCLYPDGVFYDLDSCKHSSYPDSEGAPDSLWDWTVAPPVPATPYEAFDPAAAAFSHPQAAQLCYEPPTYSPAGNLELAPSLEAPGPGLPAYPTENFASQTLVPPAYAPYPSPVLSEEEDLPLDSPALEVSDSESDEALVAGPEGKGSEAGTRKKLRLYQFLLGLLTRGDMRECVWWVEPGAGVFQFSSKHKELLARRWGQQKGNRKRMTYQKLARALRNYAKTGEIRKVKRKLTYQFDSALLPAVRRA
# Chain of HSF1 (Q00613 whole entry): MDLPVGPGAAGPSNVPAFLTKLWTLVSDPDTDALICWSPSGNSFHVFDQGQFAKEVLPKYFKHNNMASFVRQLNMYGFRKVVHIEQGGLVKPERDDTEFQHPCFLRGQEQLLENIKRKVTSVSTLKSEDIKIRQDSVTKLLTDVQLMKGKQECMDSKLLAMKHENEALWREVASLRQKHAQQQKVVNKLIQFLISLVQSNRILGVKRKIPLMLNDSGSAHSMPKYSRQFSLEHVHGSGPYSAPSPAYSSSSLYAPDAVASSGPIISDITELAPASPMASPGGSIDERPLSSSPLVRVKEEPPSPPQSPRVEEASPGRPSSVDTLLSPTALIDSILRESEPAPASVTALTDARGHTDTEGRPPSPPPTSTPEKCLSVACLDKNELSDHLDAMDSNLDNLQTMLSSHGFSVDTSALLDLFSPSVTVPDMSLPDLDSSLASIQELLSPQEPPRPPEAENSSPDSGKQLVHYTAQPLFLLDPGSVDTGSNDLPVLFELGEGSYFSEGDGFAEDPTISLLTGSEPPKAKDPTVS
# Chain of ELF1 (P32519 whole entry): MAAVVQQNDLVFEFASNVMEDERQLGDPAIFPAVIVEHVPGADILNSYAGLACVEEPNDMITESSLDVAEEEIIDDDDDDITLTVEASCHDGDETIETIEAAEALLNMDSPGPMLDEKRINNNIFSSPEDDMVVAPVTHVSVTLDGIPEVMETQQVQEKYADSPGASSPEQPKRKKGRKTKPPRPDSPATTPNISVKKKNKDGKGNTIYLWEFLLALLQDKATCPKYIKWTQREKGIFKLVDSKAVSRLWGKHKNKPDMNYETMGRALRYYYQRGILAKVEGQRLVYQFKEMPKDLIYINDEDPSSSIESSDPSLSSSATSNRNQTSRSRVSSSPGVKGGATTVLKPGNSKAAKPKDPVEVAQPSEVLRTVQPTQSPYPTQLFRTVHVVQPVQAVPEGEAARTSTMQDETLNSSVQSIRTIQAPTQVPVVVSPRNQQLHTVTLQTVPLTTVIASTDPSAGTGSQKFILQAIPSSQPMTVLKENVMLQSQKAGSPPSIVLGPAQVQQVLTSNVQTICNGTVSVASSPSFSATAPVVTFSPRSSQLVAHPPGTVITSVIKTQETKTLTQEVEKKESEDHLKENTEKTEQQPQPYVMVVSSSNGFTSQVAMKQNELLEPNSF
# Chain of ETV1 (P50549 whole entry): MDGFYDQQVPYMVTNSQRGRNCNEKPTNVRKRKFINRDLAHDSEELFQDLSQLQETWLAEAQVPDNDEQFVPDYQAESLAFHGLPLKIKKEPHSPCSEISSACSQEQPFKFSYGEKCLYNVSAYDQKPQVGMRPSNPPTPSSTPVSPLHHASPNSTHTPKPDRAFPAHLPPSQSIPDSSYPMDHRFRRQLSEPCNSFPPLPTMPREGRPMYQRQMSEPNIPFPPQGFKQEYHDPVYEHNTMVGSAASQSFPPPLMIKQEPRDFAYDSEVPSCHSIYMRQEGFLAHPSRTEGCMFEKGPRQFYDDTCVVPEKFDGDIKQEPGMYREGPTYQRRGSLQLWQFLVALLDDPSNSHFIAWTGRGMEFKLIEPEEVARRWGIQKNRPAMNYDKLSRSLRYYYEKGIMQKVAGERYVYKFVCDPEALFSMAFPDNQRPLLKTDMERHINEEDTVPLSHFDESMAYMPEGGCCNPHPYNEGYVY
sequence,measurement,setting,value
CTCGAT,binding signal,[1],"1.48 fold enrichment (6-mer frequency, TF over GST control)"
same,binding signal,[2],"1.38 fold enrichment (6-mer frequency, TF over GST control)"
same,binding signal,[3],"1.32 fold enrichment (6-mer frequency, TF over GST control)"
same,binding signal,[4],"1.26 fold enrichment (6-mer frequency, TF over GST control)"
same,binding signal,[5],"1.49 fold enrichment (6-mer frequency, TF over GST control)"
same,binding signal,[6],"1.27 fold enrichment (6-mer frequency, TF over GST control)"
same,binding signal,[7],"1.36 fold enrichment (6-mer frequency, TF over GST control)"
same,binding signal,[8],"1.49 fold enrichment (6-mer frequency, TF over GST control)"
same,binding signal,[9],"1.18 fold enrichment (6-mer frequency, TF over GST control)"
same,binding signal,[10],"1.29 fold enrichment (6-mer frequency, TF over GST control)"
same,binding signal,[11],"1.3 fold enrichment (6-mer frequency, TF over GST control)"
same,binding signal,[12],"2.06 fold enrichment (6-mer frequency, TF over GST control)"
same,binding signal,[13],"1.46 fold enrichment (6-mer frequency, TF over GST control)"
same,binding signal,[14],"1.43 fold enrichment (6-mer frequency, TF over GST control)"
same,binding signal,[15],"1.59 fold enrichment (6-mer frequency, TF over GST control)"
same,binding signal,[16],"1.25 fold enrichment (6-mer frequency, TF over GST control)"
same,binding signal,[17],"1.09 fold enrichment (6-mer frequency, TF over GST control)"
same,binding signal,[18],"1.48 fold enrichment (6-mer frequency, TF over GST control)"
same,binding signal,[19],"1.27 fold enrichment (6-mer frequency, TF over GST control)"
